In the supplement of paper PMC10849652 one finds log2 fold change data, which are given here for 39 targets.

The full data set covers some 8,800 targets. This sample favours those with a hit. About 0.5% of all pairs of compound and target were hits.

UniProt Q96A33, sequence (Q96A33 whole entry, looked up): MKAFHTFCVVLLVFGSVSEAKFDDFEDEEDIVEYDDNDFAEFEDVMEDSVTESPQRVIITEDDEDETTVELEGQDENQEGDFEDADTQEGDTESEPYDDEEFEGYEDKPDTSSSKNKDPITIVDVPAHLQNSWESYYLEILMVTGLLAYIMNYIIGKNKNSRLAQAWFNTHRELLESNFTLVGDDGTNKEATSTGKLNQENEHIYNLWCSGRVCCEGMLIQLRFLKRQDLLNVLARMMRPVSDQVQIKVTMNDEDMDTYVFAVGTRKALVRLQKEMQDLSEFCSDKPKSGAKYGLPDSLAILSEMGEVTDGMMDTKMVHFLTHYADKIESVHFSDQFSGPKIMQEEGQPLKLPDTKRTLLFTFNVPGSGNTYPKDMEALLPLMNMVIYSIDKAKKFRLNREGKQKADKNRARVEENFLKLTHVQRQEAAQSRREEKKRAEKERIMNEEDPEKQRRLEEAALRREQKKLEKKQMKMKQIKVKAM
UniProt O75419, sequence (O75419 whole entry, looked up): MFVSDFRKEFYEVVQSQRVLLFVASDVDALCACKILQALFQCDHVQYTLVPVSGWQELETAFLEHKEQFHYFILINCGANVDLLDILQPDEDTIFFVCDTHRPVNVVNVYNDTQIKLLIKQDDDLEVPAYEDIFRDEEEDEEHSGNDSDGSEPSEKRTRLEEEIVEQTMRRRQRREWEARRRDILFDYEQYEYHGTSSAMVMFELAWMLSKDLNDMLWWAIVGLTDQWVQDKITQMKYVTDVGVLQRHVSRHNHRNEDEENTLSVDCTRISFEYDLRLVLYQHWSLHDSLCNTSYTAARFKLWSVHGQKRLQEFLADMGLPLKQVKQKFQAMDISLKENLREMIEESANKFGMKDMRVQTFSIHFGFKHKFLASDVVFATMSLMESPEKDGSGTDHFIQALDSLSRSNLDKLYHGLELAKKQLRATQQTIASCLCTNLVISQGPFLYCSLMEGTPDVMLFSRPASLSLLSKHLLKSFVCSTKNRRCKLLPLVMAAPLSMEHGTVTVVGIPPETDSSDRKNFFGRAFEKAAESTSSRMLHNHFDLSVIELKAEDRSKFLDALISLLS
UniProt Q7L2Z9, sequence (Q7L2Z9 whole entry, looked up): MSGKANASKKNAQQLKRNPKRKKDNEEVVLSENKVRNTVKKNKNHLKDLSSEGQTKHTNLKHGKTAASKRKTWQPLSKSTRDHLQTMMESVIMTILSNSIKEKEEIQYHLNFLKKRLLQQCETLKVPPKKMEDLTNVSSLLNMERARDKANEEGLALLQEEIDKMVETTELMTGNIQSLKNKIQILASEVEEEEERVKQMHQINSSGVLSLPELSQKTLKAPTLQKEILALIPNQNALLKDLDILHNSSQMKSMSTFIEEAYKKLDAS
UniProt P21953, sequence (P21953 whole entry, looked up): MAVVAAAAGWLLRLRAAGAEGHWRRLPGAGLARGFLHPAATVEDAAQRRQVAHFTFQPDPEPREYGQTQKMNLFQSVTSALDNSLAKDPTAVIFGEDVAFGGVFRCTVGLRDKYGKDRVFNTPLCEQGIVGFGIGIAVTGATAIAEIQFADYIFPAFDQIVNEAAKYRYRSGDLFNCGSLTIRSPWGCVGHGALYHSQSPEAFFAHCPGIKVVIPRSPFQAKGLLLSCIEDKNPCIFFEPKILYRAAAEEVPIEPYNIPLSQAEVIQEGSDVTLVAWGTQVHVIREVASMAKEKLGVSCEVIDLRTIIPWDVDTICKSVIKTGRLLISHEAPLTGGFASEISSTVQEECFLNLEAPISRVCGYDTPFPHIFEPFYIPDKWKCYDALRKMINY
UniProt Q9H257, sequence (Q9H257 whole entry, looked up): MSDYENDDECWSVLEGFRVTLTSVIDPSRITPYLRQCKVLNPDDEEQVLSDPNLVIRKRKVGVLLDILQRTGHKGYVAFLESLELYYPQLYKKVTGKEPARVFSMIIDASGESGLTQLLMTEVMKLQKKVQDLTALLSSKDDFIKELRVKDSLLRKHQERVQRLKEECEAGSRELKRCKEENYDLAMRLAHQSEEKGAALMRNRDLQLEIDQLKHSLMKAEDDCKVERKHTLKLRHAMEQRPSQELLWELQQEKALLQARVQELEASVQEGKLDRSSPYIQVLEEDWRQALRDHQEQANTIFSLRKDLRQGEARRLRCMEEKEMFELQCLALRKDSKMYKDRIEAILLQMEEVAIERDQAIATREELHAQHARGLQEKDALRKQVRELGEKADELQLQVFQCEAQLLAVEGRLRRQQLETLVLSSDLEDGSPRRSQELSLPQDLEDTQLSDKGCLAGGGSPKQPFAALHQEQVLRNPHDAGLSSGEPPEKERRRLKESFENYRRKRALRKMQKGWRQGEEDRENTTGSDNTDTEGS
UniProt Q14692, sequence (Q14692 whole entry, looked up): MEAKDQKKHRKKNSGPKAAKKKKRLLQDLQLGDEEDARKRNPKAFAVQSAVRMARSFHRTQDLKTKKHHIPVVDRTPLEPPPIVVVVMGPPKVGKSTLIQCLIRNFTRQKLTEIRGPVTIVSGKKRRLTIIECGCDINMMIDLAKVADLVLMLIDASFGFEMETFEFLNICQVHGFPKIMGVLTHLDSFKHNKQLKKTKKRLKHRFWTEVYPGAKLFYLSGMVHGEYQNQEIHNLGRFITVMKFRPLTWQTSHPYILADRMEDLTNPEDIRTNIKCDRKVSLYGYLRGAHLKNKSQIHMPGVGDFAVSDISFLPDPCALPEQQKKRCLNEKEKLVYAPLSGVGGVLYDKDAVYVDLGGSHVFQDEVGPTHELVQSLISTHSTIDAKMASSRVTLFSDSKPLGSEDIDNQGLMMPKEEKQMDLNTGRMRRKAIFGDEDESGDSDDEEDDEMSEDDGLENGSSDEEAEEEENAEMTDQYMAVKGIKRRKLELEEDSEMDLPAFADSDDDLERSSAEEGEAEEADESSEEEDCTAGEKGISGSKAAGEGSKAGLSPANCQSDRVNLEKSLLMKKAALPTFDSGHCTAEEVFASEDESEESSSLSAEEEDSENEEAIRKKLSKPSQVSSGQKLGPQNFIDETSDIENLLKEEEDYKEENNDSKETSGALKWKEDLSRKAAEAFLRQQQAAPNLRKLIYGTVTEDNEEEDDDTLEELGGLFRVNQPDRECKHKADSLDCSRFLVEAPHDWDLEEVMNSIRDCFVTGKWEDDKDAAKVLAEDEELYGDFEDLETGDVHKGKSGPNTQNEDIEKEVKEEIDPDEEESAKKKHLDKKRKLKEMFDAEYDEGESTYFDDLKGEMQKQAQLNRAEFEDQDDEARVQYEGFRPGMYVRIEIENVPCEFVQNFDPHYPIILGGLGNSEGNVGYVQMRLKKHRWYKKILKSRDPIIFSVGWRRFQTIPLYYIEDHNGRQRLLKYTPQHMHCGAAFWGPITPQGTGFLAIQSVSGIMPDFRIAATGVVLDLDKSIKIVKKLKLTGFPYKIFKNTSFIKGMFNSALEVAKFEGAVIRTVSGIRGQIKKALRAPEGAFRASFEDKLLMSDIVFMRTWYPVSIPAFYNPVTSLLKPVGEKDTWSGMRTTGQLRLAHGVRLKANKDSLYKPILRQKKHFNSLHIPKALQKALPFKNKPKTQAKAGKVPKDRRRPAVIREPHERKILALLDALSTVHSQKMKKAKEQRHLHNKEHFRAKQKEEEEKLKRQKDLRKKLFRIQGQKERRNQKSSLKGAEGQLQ
UniProt P50750, sequence (P50750 whole entry, looked up): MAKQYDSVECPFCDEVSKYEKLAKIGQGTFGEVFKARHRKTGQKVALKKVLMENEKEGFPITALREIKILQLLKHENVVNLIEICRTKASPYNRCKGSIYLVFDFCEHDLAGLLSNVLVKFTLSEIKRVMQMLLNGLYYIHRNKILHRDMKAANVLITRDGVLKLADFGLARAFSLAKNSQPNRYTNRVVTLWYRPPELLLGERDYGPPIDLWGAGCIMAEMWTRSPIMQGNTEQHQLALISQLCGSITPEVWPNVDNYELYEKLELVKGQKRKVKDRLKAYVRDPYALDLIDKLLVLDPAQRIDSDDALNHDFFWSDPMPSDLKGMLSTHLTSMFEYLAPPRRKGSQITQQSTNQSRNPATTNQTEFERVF
UniProt P08962, sequence (P08962 whole entry, looked up): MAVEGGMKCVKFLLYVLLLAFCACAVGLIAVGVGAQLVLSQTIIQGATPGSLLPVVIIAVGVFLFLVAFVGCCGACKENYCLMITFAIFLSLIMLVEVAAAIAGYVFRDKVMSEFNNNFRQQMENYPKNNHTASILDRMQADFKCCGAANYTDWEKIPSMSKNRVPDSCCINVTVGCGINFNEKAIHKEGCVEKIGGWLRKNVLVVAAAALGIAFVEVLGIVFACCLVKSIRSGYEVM
UniProt Q9Y487, sequence (Q9Y487 whole entry, looked up): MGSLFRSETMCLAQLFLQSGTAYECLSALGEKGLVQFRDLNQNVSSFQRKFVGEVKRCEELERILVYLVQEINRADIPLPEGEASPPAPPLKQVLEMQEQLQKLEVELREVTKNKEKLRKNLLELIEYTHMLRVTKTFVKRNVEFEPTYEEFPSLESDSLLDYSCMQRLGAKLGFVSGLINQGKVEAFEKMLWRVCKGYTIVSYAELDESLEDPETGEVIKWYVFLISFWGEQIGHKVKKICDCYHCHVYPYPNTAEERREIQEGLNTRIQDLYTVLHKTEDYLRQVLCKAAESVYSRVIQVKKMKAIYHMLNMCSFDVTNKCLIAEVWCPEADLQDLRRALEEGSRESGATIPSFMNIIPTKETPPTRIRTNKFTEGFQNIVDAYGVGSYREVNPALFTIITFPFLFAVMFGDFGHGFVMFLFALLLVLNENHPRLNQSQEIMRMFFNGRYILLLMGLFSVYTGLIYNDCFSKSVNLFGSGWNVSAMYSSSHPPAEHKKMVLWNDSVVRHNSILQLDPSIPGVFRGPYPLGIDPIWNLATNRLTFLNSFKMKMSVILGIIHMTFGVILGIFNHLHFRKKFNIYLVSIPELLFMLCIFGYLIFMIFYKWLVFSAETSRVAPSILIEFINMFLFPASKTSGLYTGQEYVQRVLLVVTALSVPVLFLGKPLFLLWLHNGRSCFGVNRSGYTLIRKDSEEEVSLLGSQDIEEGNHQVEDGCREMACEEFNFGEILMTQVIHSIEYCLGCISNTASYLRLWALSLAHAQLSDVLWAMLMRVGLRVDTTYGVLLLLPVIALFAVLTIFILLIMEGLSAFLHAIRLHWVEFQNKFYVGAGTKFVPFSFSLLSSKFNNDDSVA

Compound in one test: COc1cc2nc(-c3cc(F)ccc3O)nc(N[C@@H]3CNC[C@H]3C(C)(C)O)c2cc1OC
Nature of the test: log2 fold change, soluble protein after heating vs DMSO (PISA); higher = thermal stabilisation; K562 lysate, 10 uM; active = over 0.2 and 3.5 SD of the protein, either way, in both replicates (recomputed). The procedure, abridged: (§1)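 Values give the log-two fold change in thermal stability against solvent controls, from duplicates. Crude K562 extract at 1 mg/mL protein, made by dounce homogenisation in PBS pH 7.4 with 1 mM MgCl2, was treated with 10 μM compound for 30 min. After 3 min heating across 48°C-58°C, aliquots were pooled, adjusted to 0.5% NP-40 at 4°C and centrifuged at 21,000xg for 90 min. The supernatant was measured by TMTpro 16plex LC-MS/MS with channel sums equalised.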
Take CD63 (UniProt P08962): the log2 fold change is -0.02 (inactive).

ATR (UniProt Q13535): the log2 fold change was 0.077 (inactive).

CCDC47 (UniProt Q96A33): the log2 fold change is -0.035 (inactive).

Consider CCNA2 (UniProt P20248), for which the log2 fold change was 0.176 (inactive).

For CHD4 isoform 2 (UniProt Q14839), the log2 fold change is -0.007 (inactive).

Regarding CENPQ (UniProt Q7L2Z9), the log2 fold change is -0.068 (inactive).

Regarding BLM (UniProt P54132), the log2 fold change was -0.006 (inactive).

Regarding ATP6V0A2 (UniProt Q9Y487), the log2 fold change was 0.048 (inactive).

With BTAF1 (UniProt O14981), the log2 fold change is -0.008 (inactive).

As to CDC42EP4 (UniProt Q9H3Q1), the log2 fold change is -0.017 (inactive).

BMS1 (UniProt Q14692): the log2 fold change was -0.01 (inactive).

Take CDK9 isoform 2 (UniProt P50750): the log2 fold change was 0.191 (inactive).

Regarding C12orf45 (UniProt Q8N5I9), the log2 fold change is 0.01 (inactive).

For BCKDHB (UniProt P21953), the log2 fold change is -0.015 (inactive).

For the target CDC45 isoform 3 (UniProt O75419), the log2 fold change was 0.009 (inactive).

Regarding BUD23 isoform 3 (UniProt O43709), the log2 fold change was 0.085 (inactive).

As to CARD9 (UniProt Q9H257), the log2 fold change is 0.009 (inactive).

Compound in another test: COc1cc2ncnc(Nc3ccc(F)c(Cl)c3)c2cc1OCCCN1CCOCC1 [gefitinib]
Described as above. The gist of the method: as §1
On to BRD4 (UniProt O60885), for which the log2 fold change was 0.034 (inactive).

In the case of CAMKK1 isoform 2 (UniProt Q8N5S9), the log2 fold change is 0.03 (inactive).

As for ATG13 isoform 2 (UniProt O75143), the log2 fold change is -0.013 (inactive).

As to ATAD1 (UniProt Q8NBU5), the log2 fold change is 0.22 (inactive).

Turning to BSDC1 (UniProt Q9NW68), the log2 fold change was -0.017 (inactive).

As to ATP5PF isoform 2 (UniProt P18859), the log2 fold change is -0.173 (inactive).

Regarding CAD (UniProt P27708), the log2 fold change is -0.032 (inactive).

Regarding CHCHD2 (UniProt Q9Y6H1), the log2 fold change is 0.28 (inactive).

Regarding CHCHD4 isoform 2 (UniProt Q8N4Q1), the log2 fold change is -0.015 (inactive).

For CCNC (UniProt P24863), the log2 fold change is 0.017 (inactive).

For CELF2 isoform 3 (UniProt O95319), the log2 fold change is -0.061 (inactive).

CEP120 (UniProt Q8N960): the log2 fold change was 0.119 (inactive).

Turning to CCDC25 (UniProt Q86WR0), the log2 fold change was 0.01 (inactive).

On to CELF1 isoform 4 (UniProt Q92879), for which the log2 fold change is 0.056 (inactive).

For the target BNIP1 (UniProt Q12981), the log2 fold change was -0.018 (inactive).

Turning to CHD5 (UniProt Q8TDI0), the log2 fold change was -0.001 (inactive).

Regarding ATP2B4 (UniProt P23634), the log2 fold change was 0.023 (inactive).

For CANX isoform 2 (UniProt P27824), the log2 fold change is 0.008 (inactive).

For BCKDK (UniProt O14874), the log2 fold change was 0.053 (inactive).

In the case of CCAR2 (UniProt Q8N163), the log2 fold change was 0.003 (inactive).

Consider CDC40 (UniProt O60508), for which the log2 fold change is -0.021 (inactive).

For CDK5RAP2 (UniProt Q96SN8), the log2 fold change is -0.021 (inactive).

As for CD63 (UniProt P08962), the log2 fold change was -0.023 (inactive).

For the target ATR (UniProt Q13535), the log2 fold change was 0.052 (inactive).

With CCDC47 (UniProt Q96A33), the log2 fold change was -0.011 (inactive).

As to CCNA2 (UniProt P20248), the log2 fold change is 0.019 (inactive).

As for CHD4 isoform 2 (UniProt Q14839), the log2 fold change is -0.014 (inactive).

Consider CENPQ (UniProt Q7L2Z9), for which the log2 fold change is 0.091 (inactive).

On to BLM (UniProt P54132), for which the log2 fold change was -0.054 (inactive).

Turning to ATP6V0A2 (UniProt Q9Y487), the log2 fold change is 0.036 (inactive).

For the target BTAF1 (UniProt O14981), the log2 fold change was 0.009 (inactive).

For CDC42EP4 (UniProt Q9H3Q1), the log2 fold change is 0.006 (inactive).

As to BMS1 (UniProt Q14692), the log2 fold change is -0.042 (inactive).

Take CDK9 isoform 2 (UniProt P50750): the log2 fold change was 0.008 (inactive).

With C12orf45 (UniProt Q8N5I9), the log2 fold change is 0.011 (inactive).

Turning to BCKDHB (UniProt P21953), the log2 fold change is -0.024 (inactive).

Regarding CDC45 isoform 3 (UniProt O75419), the log2 fold change was -0.034 (inactive).

On to BUD23 isoform 3 (UniProt O43709), for which the log2 fold change was 0.054 (inactive).

For the target CARD9 (UniProt Q9H257), the log2 fold change is -0.021 (inactive).

Compound in a further test: CS(=O)(=O)CCNCc1ccc(-c2ccc3ncnc(Nc4ccc(OCc5cccc(F)c5)c(Cl)c4)c3c2)o1 [lapatinib]
Described as above. The procedure, abridged:
as §1
Consider BRD4 (UniProt O60885), for which the log2 fold change is 0.044 (inactive).

CAMKK1 isoform 2 (UniProt Q8N5S9): the log2 fold change was 0.061 (inactive).

As to ATG13 isoform 2 (UniProt O75143), the log2 fold change is 0.018 (inactive).

With ATAD1 (UniProt Q8NBU5), the log2 fold change was -0.158 (inactive).

On to BSDC1 (UniProt Q9NW68), for which the log2 fold change was 0.088 (inactive).

In the case of ATP5PF isoform 2 (UniProt P18859), the log2 fold change is 0.04 (inactive).

For CAD (UniProt P27708), the log2 fold change is -0.023 (inactive).

Consider CHCHD2 (UniProt Q9Y6H1), for which the log2 fold change was 0.035 (inactive).

In the case of CHCHD4 isoform 2 (UniProt Q8N4Q1), the log2 fold change is 0.045 (inactive).

Take CCNC (UniProt P24863): the log2 fold change is -0.108 (inactive).

On to CELF2 isoform 3 (UniProt O95319), for which the log2 fold change is 0.039 (inactive).

CEP120 (UniProt Q8N960): the log2 fold change was -0.076 (inactive).

Regarding CCDC25 (UniProt Q86WR0), the log2 fold change was -0.028 (inactive).

Turning to CELF1 isoform 4 (UniProt Q92879), the log2 fold change is 0.011 (inactive).

Regarding BNIP1 (UniProt Q12981), the log2 fold change was -0.007 (inactive).

Consider CHD5 (UniProt Q8TDI0), for which the log2 fold change was 0.028 (inactive).

For the target ATP2B4 (UniProt P23634), the log2 fold change is -0.022 (inactive).

Take CANX isoform 2 (UniProt P27824): the log2 fold change is 0.018 (inactive).

BCKDK (UniProt O14874): the log2 fold change was -0.056 (inactive).

With CCAR2 (UniProt Q8N163), the log2 fold change was 0.002 (inactive).

On to CDC40 (UniProt O60508), for which the log2 fold change was -0.028 (inactive).

In the case of CDK5RAP2 (UniProt Q96SN8), the log2 fold change was -0.182 (inactive).

Turning to CD63 (UniProt P08962), the log2 fold change was 0.006 (inactive).

As to ATR (UniProt Q13535), the log2 fold change was -0.036 (inactive).

On to CCDC47 (UniProt Q96A33), for which the log2 fold change was -0.05 (inactive).

CCNA2 (UniProt P20248): the log2 fold change is -0.004 (inactive).

Consider CHD4 isoform 2 (UniProt Q14839), for which the log2 fold change is 0.003 (inactive).

Consider CENPQ (UniProt Q7L2Z9), for which the log2 fold change was 0.101 (inactive).

Turning to BLM (UniProt P54132), the log2 fold change is -0.007 (inactive).

On to ATP6V0A2 (UniProt Q9Y487), for which the log2 fold change was -0.07 (inactive).

For the target BTAF1 (UniProt O14981), the log2 fold change is 0.015 (inactive).

With CDC42EP4 (UniProt Q9H3Q1), the log2 fold change was 0.031 (inactive).

On to BMS1 (UniProt Q14692), for which the log2 fold change was -0.029 (inactive).

With CDK9 isoform 2 (UniProt P50750), the log2 fold change is -0.103 (inactive).

On to C12orf45 (UniProt Q8N5I9), for which the log2 fold change is -0.027 (inactive).

Turning to BCKDHB (UniProt P21953), the log2 fold change is 0.005 (inactive).

As to CDC45 isoform 3 (UniProt O75419), the log2 fold change is -0.036 (inactive).

Take BUD23 isoform 3 (UniProt O43709): the log2 fold change is 0.052 (inactive).

Consider CARD9 (UniProt Q9H257), for which the log2 fold change was -0.048 (inactive).
